# Data reported in the supplement of paper PMC9262897, “Low-cost anti-mycobacterial drug discovery using engineered E. coli” (Nature Communications, 2022).
# Counter-ions that a name gives are not always drawn. ± gives the standard deviation of the averaged measurements.
# Tested on: E. coli TESEC Mtb Alr
# Assay: growth (OD600 after 10 h); higher = more growth (less inhibition)
# Details: arabinose 10000000 nM; compound 0.1 mM; raw OD600 reference: median of DMSO wells […], cell-free background 0.052
# Description: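 TESEC Mtb Alr E. coli (ΔaraC ΔtolC ΔentC Δalr ΔdadX, arabinose-inducible Mtb Alr) or the Alr+ wild-type control strain, grown in defined M9-fructose medium without D-alanine in 96-well plates with Prestwick library compounds at 0.1 mM and 1% DMSO. Low Alr induction is 0.1 µM arabinose and high induction is 10 mM arabinose.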
row,SMILES,growth
1,CN1CCCC(n2nc(Cc3ccc(Cl)cc3)c3ccccc3c2=O)CC1 (stereo not drawn) [Azelastine HCl],0.312 ± 0.019
2,COC(=O)Nc1nc2ccc(SC(C)C)cc2[nH]1 [Methiazole],0.37 ± 0.025
3,CCCCNC(=O)NS(=O)(=O)c1ccc(C)cc1 [Tolbutamide],0.352 ± 0.021
4,CS(=O)(=O)OCCCCOS(C)(=O)=O [Busulfan],0.362 ± 0.029
5,Fc1ccc([C@@H]2CCNC[C@H]2COc2ccc3c(c2)OCO3)cc1 [Paroxetine Hydrochloride],0.134 ± 0.073
6,CC1(C)O[C@@H]2C[C@H]3[C@@H]4C[C@H](F)C5=CC(=O)C=C[C@]5(C)[C@H]4[C@@H](O)C[C@]3(C)[C@]2(C(=O)CO)O1 [Flunisolide],0.335 ± 0.012
7,CNCCc1ccccn1 [Betahistine mesylate],0.319 ± 0.025
8,CC(C(=O)O)c1ccc(C(=O)c2cccs2)cc1 (stereo not drawn) [Suprofen],0.3826 ± 0.0029
9,CCCCCCCCNC(C)C(O)c1ccc(SC(C)C)cc1 (stereo not drawn) [Suloctidil],0.0516 ± 0.00081
10,CCCc1cc(C(N)=S)ccn1 [Prothionamide],0.36 ± 0.021
11,CCC[C@@H]1C[C@@H](C(=O)N[C@@H]([C@H]2O[C@H](SC)[C@H](O)[C@@H](O)[C@H]2O)[C@@H](C)O)N(C)C1 [Lincomycin hydrochloride],0.12 ± 0.019
12,C[C@]12CC[C@@H]3c4ccc(O)cc4C[C@@H](CCCCCCCCC[S+]([O-])CCCC(F)(F)C(F)(F)F)[C@H]3[C@@H]1CC[C@@H]2O (stereo partly drawn) [Fulvestrant],0.355 ± 0.028
13,CN(C)CCCSC(=N)N [Dimaprit dihydrochloride],0.349 ± 0.019
